Test [1] can be described thus: resazurin metabolic signal in HepG2 cells – cell-based, resazurin fluorescence, 24 h, PK04 Diversity Set, profiling panel (AID 1172). Further: test concentration not given here. The settings on record: HepG2 viability, higher = more signal. Background: The colour change of resazurin is a common sign of viable cells or microbes.
Test [2] in a line: budding yeast growth changes without added modifier – OD600, strain BY4716, 24 h, basal condition, primary screen (AID 1173). The settings on record: S. cerevisiae BY4716 growth, OD600, 24 h; higher = more signal, called active from +8 up or from −8 down.
Test [3] can be described thus: viability profiling in MM1S myeloma cells – cell-based, resazurin fluorescence, basal, 24 h, PK04 Diversity Set, profiling panel (AID 1174).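 Further: MM1S multiple myeloma cell line; test concentration not given here.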 As to conditions: higher = more signal, called active from +8 up or from −8 down.
In test [4] the target is Dihydroorotate dehydrogenase (quinone), mitochondrial (Plasmodium falciparum (isolate 3D7)) (UniProt Q08210). The test can be described thus: inhibition of P. falciparum DHODH – biochemical, C-terminal His tag, absorbance 600 nm, primary screen (AID 1175).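 Further: recombinant parasite enzyme with a five histidine tag at its C terminus; test concentration not given here.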 As to conditions: PfDHODH enzyme, DCIP absorbance 600 nm; higher = more signal, called active from +8 up or from −8 down.
Sequence of Dihydroorotate dehydrogenase (quinone), mitochondrial (Plasmodium falciparum (isolate 3D7)) (Q08210 whole entry, looked up): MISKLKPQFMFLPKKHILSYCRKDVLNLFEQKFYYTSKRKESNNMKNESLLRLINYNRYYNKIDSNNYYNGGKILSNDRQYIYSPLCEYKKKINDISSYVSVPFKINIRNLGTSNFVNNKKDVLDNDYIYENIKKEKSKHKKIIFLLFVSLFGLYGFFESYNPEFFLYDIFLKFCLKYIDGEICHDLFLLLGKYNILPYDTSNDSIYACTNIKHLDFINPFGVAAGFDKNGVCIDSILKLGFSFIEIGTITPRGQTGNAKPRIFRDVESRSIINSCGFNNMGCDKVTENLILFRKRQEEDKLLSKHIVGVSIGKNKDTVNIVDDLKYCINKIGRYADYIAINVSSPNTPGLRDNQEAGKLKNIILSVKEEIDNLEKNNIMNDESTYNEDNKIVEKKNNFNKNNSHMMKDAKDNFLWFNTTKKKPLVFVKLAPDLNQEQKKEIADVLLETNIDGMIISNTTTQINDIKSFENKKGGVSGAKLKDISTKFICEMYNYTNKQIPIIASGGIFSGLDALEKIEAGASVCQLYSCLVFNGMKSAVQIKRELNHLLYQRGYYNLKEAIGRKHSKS

Test [5] in a line: inhibition of PAO1 biofilm formation – strain PAO1, LB-PBS medium, absorbance 600 nm, primary screen (AID 1176). Further: test concentration not given here. The settings on record: P. aeruginosa PAO1 growth/biofilm, A600, 12 h; higher = more signal.
Test [6] can be described thus: growth modulation of vineyard yeast isolate – strain RM11-1a, OD600, basal, 24 h, primary screen (AID 1177).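 Further: cultures grown under basal conditions with no added stressor; test concentration not given here.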 As to conditions: S. cerevisiae RM11-1a growth, OD600, 24 h; higher = more signal, called active from +8 up or from −8 down.
Test [7] in a line: growth of efflux-deficient E. coli DRC39 – strain DRC39, OD650, 24 h, E. coli filamentation inducers, primary screen (AID 1178).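 Further: growth measured as culture turbidity by optical density at 650 nm; test concentration not given here.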 The settings on record: E. coli DRC39 acrAB, higher = more signal, called active from +8 up or from −8 down.
Test [8] can be described thus: growth of efflux-deficient E. coli DRC39 – strain DRC39, OD650, 48 h, E. coli filamentation inducers, primary screen (AID 1179).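 Further: screen aims at cell division blockers that make cells filament.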 The settings on record: E. coli DRC39 delta-acrAB growth, higher = more signal, called active from +8 up or from −8 down.
Test [9] in a line: viability profiling in RPMI8226 myeloma cells – cell-based, resazurin fluorescence, basal, 24 h, PK04 Diversity Set, profiling panel (AID 1180).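 Further: RPMI8826 multiple myeloma cell line at 5000 cells per well; test concentration not given here.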 As to conditions: higher = more signal.
Test [10] concerns the target E3 ubiquitin-protein ligase XIAP (Homo sapiens) (UniProt P98170). Put plainly: small molecules binding XIAP protein – biophysical, small-molecule microarray, fluorescence 635 nm, primary screen (AID 1181).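 Further: score merges 667 nm emission and signal to noise over triplicate slides.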 The settings on record: higher = more signal.

Active and inactive are the calls of the source. Unless noted, how the calls were made is not given here.

Sequence of E3 ubiquitin-protein ligase XIAP (Homo sapiens) (P98170 whole entry, looked up): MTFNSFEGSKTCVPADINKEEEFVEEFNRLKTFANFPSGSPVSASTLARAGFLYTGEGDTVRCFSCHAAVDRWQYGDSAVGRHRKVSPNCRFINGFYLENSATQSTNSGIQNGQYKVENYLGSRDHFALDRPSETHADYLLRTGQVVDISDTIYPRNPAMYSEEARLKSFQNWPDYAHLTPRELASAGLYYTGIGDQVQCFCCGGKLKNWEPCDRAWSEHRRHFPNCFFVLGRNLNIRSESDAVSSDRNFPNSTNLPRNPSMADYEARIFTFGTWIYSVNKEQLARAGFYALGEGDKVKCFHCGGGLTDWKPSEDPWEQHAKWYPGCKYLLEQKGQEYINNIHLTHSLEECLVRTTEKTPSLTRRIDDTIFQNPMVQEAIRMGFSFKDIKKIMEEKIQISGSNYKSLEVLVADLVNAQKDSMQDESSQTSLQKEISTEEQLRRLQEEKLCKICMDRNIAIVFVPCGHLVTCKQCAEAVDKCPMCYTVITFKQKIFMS

With `CCN1C(=O)[C@H]2[C@H]3[C@H](O)[C@H](O)CC(=NOCC[C@@H]4C=C[C@H](OC(C)=O)[C@@H](COC(C)=O)O4)[C@@H]3CC[C@H]2C1=O`, the z-score in test [1] was -1.02; in test [2] it was 0.508 (inactive); in [3], -1.85 (inactive); in test [5], 1.22 (inactive); in test [6], -0.183 (inactive); in test [7] it was 0.178 (inactive). The z-score is -0.0655 (inactive) in test [8] and -1.05 in test [9]. In addition, the figures for the composite z-score in test [4] and in test [10] were -0.666 (inactive) and 0.134, respectively.
On to `O=C(NCCC[N+]1=CC=NC1c1ccccc1)N1CCCc2nc(-c3ccc(Br)cc3)ccc21` (stereo not given), for which the z-score in [1] was 0.0392; in [2] it was -2.72 (inactive); in test [3], -1.04 (inactive); in [5] it was 0.508 (inactive); in [6] it was 1.6 (inactive); in [7], 1.11 (inactive). The z-score in [8] is -0.493 (inactive); in [9], -0.29. Further, the values for the composite z-score in [4] and in [10] were 1.01 (inactive) and -0.105, respectively.
Consider `COC(=O)[C@H](C)NC(=O)CCC1CC(OC(=O)NCc2ccc3c(c2)OCO3)CC2(CCCC(COC(=O)NCCCN3CCCC3=O)O2)O1` (stereo not given in full), for which the z-score in test [1] is 0.161; in test [2], 0.58 (inactive); in [3] it was -0.0358 (inactive); in test [5], 0.226 (inactive); in test [6], 1.04 (inactive); in test [7], 0.7 (inactive). Besides, the figures for the z-score in test [8] and in [9] were -0.028 (inactive) and 0.0805, respectively. Further, the values for the composite z-score in test [4] and in test [10] were 0.184 (inactive) and -0.245, respectively.
Consider `COc1ccc2c(c1)O[C@@H](c1cccc(C(F)(F)F)c1)[C@H](O)C2=O`, for which the z-score in [1] was 0.669; in [2], -14.3 (active); in test [3], -0.104 (inactive); in test [5], 0.699 (inactive); in [6], -1.04 (inactive); in test [7] it was 1.23 (inactive). The results for the z-score in test [8] and in test [9] were 1.34 (inactive) and 0.8, respectively. Besides, the composite z-score was -0.445 (inactive) in test [4] and 0.0223 in test [10].
With `O=C1[C@H]2[C@H]3[C@H](O)[C@H](O)CC(=NOC[C@@H](O)COCc4ccco4)[C@@H]3CC[C@H]2C(=O)N1Cc1ccccc1`, the z-score is 0.379 in test [1]; -1.64 (inactive) in test [2]; -0.737 (inactive) in test [3]; -1.01 (inactive) in test [5]; -0.426 (inactive) in [6]; 0.17 (inactive) in [7]. Moreover, the z-score in [8] is 0.616 (inactive); in test [9] it was 0.569. Besides, the composite z-score is -0.137 (inactive) in [4] and -0.194 in test [10].
For the molecule `CCOC(=O)[C@H](Cc1ccccc1)NC(=O)CCC1CC(OC(=O)NCc2cccc3ccccc23)CC2(CCCC(COC(=O)NCCc3ccc(Cl)cc3)O2)O1` (stereo not given in full), the z-score in test [1] is 0.723; in test [2], -1.24 (inactive); in [3] it was 0.768 (inactive); in test [5] it was 0.32 (inactive); in test [6], -0.424 (inactive); in test [7], -0.178 (inactive). The results for the z-score in [8] and in test [9] were -0.907 (inactive) and 1.45, respectively. Further, the composite z-score in test [4] was -0.617 (inactive); in [10] it was 0.165.
For `CC(C)CON=C1[C@H]2CCn3c(=O)n(C)c(=O)n3[C@H]2[C@H](O)[C@@H]2O[C@H]12`, the z-score in test [1] is -0.423; in [2], 0.0789 (inactive); in test [3], 0.0226 (inactive); in [5], -0.425 (inactive); in test [6] it was -0.353 (inactive); in test [7], -0.0374 (inactive). For the same molecule, the z-score in test [8] is -0.0718 (inactive); in test [9], -0.347. Further, the composite z-score in [4] was -0.764 (inactive); in test [10], -0.117.
On to `CC(C)CON=C1C[C@@H](O)[C@@H](O)[C@@H]2[C@@H]3C(=O)N(C(C)(C)C)C(=O)[C@@H]3CC[C@@H]12`, for which the z-score is -0.685 in test [1]; -0.322 (inactive) in test [2]; 0.4 (inactive) in [3]; 0.295 (inactive) in [5]; -0.492 (inactive) in [6]; 0.796 (inactive) in test [7]. The z-score in test [8] is -1.13 (inactive); in test [9], -0.463. For the same molecule, the results for the composite z-score in [4] and in test [10] were -1.88 (inactive) and -0.277, respectively.
Consider `CCOC(=O)[C@H](Cc1ccccc1)NC(=O)CCC1CC(OC(=O)NCc2ccc3c(c2)OCO3)CC2(CCCC(COC(=O)NCCOC)O2)O1` (stereo not given in full), for which the z-score in test [1] is 0.0491; in test [2] it was -0.914 (inactive); in test [3], 0.808 (inactive); in test [5] it was -0.871 (inactive); in test [6] it was 0.0059 (inactive); in test [7], -0.477 (inactive). In addition, the z-score in test [8] is 0.525 (inactive); in test [9] it was -0.0023. The composite z-score in [4] is -2.56 (inactive); in [10] it was 0.0374.
Consider `CCOC(=O)NN=C1C[C@@H](O)[C@@H](O)[C@@H]2[C@@H]3C(=O)N(C[C@@H]4CCCO4)C(=O)[C@@H]3CC[C@H]12`, for which the z-score in [1] is 0.0254; in test [2] it was 0.197 (inactive); in test [3], -0.841 (inactive); in test [5], -0.495 (inactive); in test [6] it was -0.396 (inactive); in test [7], 0.213 (inactive). In addition, the z-score in test [8] is 0.626 (inactive); in test [9] it was -0.248. Besides, the composite z-score in [4] is -1.36 (inactive); in test [10] it was -0.02.
As for `CO[C@H]1COC(=O)CC=C[C@@H](C)COC(=O)[C@H]2CCCN2C(=O)CC=C[C@H]1C`, the z-score was -0.3 in test [1]; -0.872 (inactive) in test [2]; -0.0093 (inactive) in test [3]; 0.246 (inactive) in test [5]; 0.473 (inactive) in test [6]; 1.14 (inactive) in [7]. For the same molecule, the z-score is 0.745 (inactive) in test [8] and -0.258 in test [9]. In addition, the values for the composite z-score in [4] and in [10] were 0.119 (inactive) and 0.0595, respectively.
With `COc1ccc(COC(=O)NN=C2C[C@@H](O)[C@@H](O)[C@@H]3[C@@H]4C(=O)N(C[C@@H]5CCCO5)C(=O)[C@@H]4CC[C@@H]23)cc1`, the z-score in test [1] is -0.407; in [2], 0.443 (inactive); in [3] it was 0.075 (inactive); in test [5] it was 0.328 (inactive); in [6] it was 0.513 (inactive); in test [7], 1.02 (inactive). Also, the values for the z-score in [8] and in test [9] were 1.11 (inactive) and 0.115, respectively. The results for the composite z-score in test [4] and in [10] were -0.367 (inactive) and -0.0559, respectively.

The values are drawn from PubChem BioAssay.
